Nrf2 inh = inhibitors of Nrf2 signaling | A549 ARE-Fluc reporter, luciferase luminescence, 18-24 h | 360,000 tested, 2.1% active | AID 504444 | Potency, µM (titrated, usually from 46 µM), usual class: inhibitors; further: nearly all actives have a fitted effect of over 60% in size
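Concentration-response testing used A549 ARE_Fluc cells at 5000 cells/well. Following an 18-24 h compound incubation, viability was read by fluorescence (Ex 405/Em 525) and luciferase output by luminescence.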
rTrxR1 inhibitor = blocks rat thioredoxin reductase 1 | Potency, µM (highest dose often 114 µM), most hits filed as inhibitors | 390,000 tested, 1% active | recombinant rTrxR1, NADPH fluorescence consumption, selenite substrate; further: nearly all actives have a fitted effect of over 65% in size
Target sequence (O89049 whole entry, looked up): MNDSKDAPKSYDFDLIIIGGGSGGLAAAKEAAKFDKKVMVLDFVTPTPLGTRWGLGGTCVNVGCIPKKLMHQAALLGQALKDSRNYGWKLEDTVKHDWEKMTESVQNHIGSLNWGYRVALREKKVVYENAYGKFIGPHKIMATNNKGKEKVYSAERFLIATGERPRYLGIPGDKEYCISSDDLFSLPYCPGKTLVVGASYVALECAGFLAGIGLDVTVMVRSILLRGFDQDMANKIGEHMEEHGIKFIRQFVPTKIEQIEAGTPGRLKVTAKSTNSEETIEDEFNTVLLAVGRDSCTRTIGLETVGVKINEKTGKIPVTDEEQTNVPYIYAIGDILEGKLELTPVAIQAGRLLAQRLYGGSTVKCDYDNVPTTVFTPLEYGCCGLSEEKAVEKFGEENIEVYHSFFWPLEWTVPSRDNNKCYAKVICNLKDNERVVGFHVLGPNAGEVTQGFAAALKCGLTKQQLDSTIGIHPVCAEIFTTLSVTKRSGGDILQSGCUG
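Rat TrxR1 (90 nM in the dispensed reagent) was pre-reduced with 400 uM NADPH for 5 min at room temperature, then incubated with compound for 15 min. After 400 uM selenite was added, NADPH fluorescence (Ex 340/Em 450 nm) was followed for 8 min.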
TrxR1 substrate = is turned over as a substrate by rat TrxR1; Potency, µM (top dose mostly 114 µM); purified TrxR1 substrate turnover, NADPH consumption readout; AID 588456; 390,000 tested, 0.01% active; further: nearly all actives have a fitted effect of over 50% in size
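Rat TrxR1, dispensed at 90 nM, was prereduced with 400 uM NADPH (final) for 5 min at ~22 deg C, then incubated with compound 15 min before 400 uM selenite. A first-read NADPH fluorescence drop versus no-compound background flagged substrates.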
A549 viability = A549 cytotoxicity, counter-screen for Nrf2 inhibitors. 390,000 tested, 0.16% active. Potency, µM (doses to about 46 µM), actives largely listed as inhibitors. A549 ARE-Fluc cells, CellTiter-Fluor viability, 18-24 h
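A549 ARE-Fluc cells in 5% FBS OPTI-MEM, 5000 cells/well, rested 2 h then exposed to compounds in concentration-response for 18-24 h at 37 °C. Viability by CellTiter-Fluor fluorescence (Ex 405/Em 525) after 30 min; luciferase luminescence (BugLite, 15 min, RT) read afterwards.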
mIDH1 inhibitor = inhibitors of human mutant IDH1 R132H. Potency, µM (top dose mostly 76.6 µM), actives largely listed as inhibitors. 390,000 tested, 0.093% active. O75874. IDH1-R132H enzyme, NADPH consumption, diaphorase/resazurin fluorescence; further: nearly all actives have a fitted effect of over 65% in size
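IDH1-R132H (0.5 ug/mL) preincubated 30 min with compound, then NADPH (0.016 mM) and alpha-KG (2 mM) added; 80 min at RT, pH 7.5. Remaining NADPH coupled via diaphorase/resazurin to fluorescence (540/590 nm); concentration-response curves normalized to no-enzyme control.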
Mito fusion yeast = mitochondrial division inhibition or fusion activation; S. cerevisiae fusion-defective mutant growth rescue, CellTiterGlo 48 h; Potency, µM (top dose mostly 46.1 µM), most hits filed as activators; 320,000 tested, 0.23% active; AID 485298; further: nearly all actives have a fitted effect of over 45% in size
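Temperature-sensitive fusion-defective S. cerevisiae (e.g. fzo1-1, mgm1-5) were grown with compound in YPEG medium (3% ethanol, 3% glycerol) for 48 hours at 37C. Growth rescue was measured as viability by CellTiterGlo luminescence after 10 minutes at ambient.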
Hits are given with their value; i = inactive; ? = inconclusive; nt = no result shown; ! = a repeat was not active; [ ] = another dose, or the depositor's remark. Sampled rows, rich in hits. Any-hit rate of the full collection: about 3.1%. The call rests on the fitted dose curve; in most records, active means well fitted curve in the direction sought with a large enough effect; inconclusive means small, poorly fitted or top-dose-only effect, or another doubt; inactive means no such curve, though single readings can be large; an effect the other way counts as inactive or inconclusive.

SMILES	Nrf2 inh	rTrxR1 inhibitor	TrxR1 substrate	A549 viability	mIDH1 inhibitor	Mito fusion yeast
CC(C)(C)c1ccc(NC(=O)N2CCN(c3ccc([N+](=O)[O-])cn3)CC2)cc1	13µM	i	i	i	i	i
O=C(C[N+]12CCCc3cccc(c31)CCC2)c1ccc(Cl)c2ccccc12	nt	i	i	nt	nt	nt
Cc1ccc(NS(=O)(=O)c2ccc(C(=O)NCCN3CCOCC3)cc2)cc1	9.2µM	i	i	i	i	nt
CN(CC(=O)Nc1ccc(N2CCOCC2)cc1)Cc1c(O)ccc2ccccc12	?	3.98µM	i	i	i	i
CCC(Sc1nnc(-c2ccc(F)cc2)c(-c2ccc(F)cc2)n1)C(=O)NC1CCCC1 (stereo not drawn)	nt	i	i	i	i	nt
COc1cccc(C2c3c(ncn(-c4ccc(C)cc4)c3=N)Oc3ccc4ccccc4c32)c1 (stereo not drawn)	i	nt	nt	i	nt	nt
O=C(Nc1ccc(F)c(F)c1)c1ccc(-n2cncn2)c([N+](=O)[O-])c1	10µM	i	i	i	i	i
CS/C(=C\[N+](=O)[O-])Nc1ccccc1	i	1.3µM	i	i	i	i
CCCCOC(=O)Cn1nnc2sc(-c3ccccc3)cc2c1=O	i	i	i	i	nt	nt
O=C(O)/C=C/C(=O)c1ccc(O)cc1	i	18µM	i	i	i	i
Cc1nc(NCc2ccco2)c2cn[nH]c2n1	23µM	i	i	i	i	nt
Oc1c(Cl)cc(CN2CCOCC2)c2cccnc12	?	?	i	?	i	?
O=C(COc1ccccc1Br)Nc1ccc(S(=O)(=O)N2CCCC2)cc1	13µM	i	i	i	i	?
Cc1cc(NS(=O)(=O)c2ccc(NC(=O)/C=C/c3ccc(C)o3)cc2)nc(C)n1	i	28µM	i	i	i	i
O=C(CSc1ncnc2c1cnn2-c1ccccc1Cl)N1CCN(C(=O)c2ccco2)CC1	15µM	?	i	i	i	i
CC(C)(C)OC(=O)NCc1nnc(-c2cc3ccccc3[nH]2)s1	i	nt	nt	i	nt	nt
CN(C)c1ccc(/C=C/c2ccnc3ccccc23)cc1Br	nt	i	i	nt	nt	nt
C#Cc1ccc(CN2CCC(C(=O)Nc3ccc(Oc4ccccc4)nc3)CC2)cc1	18.4µM	i	i	?	i	i
Cc1cc(N2C(=O)c3ccccc3C2=O)no1	i	nt	nt	i	nt	nt
CC(=O)c1c(C(C)=O)c(C)n(-c2nc(-c3ccc(C)c(C)c3)c(C)s2)c1C	13µM	i	i	i	i	i
O=C(CC1SC(N2CCCC2)=NC1=O)Nc1ccc(C(=O)N2CCN(c3cccc(Cl)c3)CC2)cc1 (stereo not drawn)	21µM	i	i	?	i	i
O=C(NCc1ccccc1F)c1cc2ccccn2n1	?	i	i	i	i	nt
Cc1ccc(C)c(CN2CCCN(CC(=O)Nc3ccc(C)c(C)c3)S2(=O)=O)c1	i	i	i	i	i	nt
Cc1ccc(C)c(N2CCN(C(=O)Cc3cn(C)c4ccccc34)CC2)c1	21µM	i	i	?	i	?
CCN(CC)C(=O)C1CCC(CNS(=O)(=O)c2cccc3cccnc23)CC1 (stereo not drawn)	i	i	i	i	i	i
SMILES	Nrf2 inh	rTrxR1 inhibitor	TrxR1 substrate	A549 viability	mIDH1 inhibitor	Mito fusion yeast
COc1ccc2c(Sc3ccccc3)c(C(=O)N3CCC(C)CC3)[nH]c2c1	i	i	i	i	i	nt
COc1ccc(NS(=O)(=O)c2ccc3oc(SC(C)C(N)=O)nc3c2)cc1 (stereo not drawn)	23µM	i	i	i	i	i
Cc1cc(NS(=O)(=O)c2ccc(NC(=S)NC(=O)c3ccccc3)cc2)no1	i	44.7µM	i	i	i	i
O=C(c1ccco1)N1CCCC(N2CCN(c3cccc(C(F)(F)F)c3)CC2)C1 (stereo not drawn)	?	?	i	i	i	i
COc1ccc(S(=O)(=O)NCc2ccc3c(c2)CCN3C(C)=O)cc1OC	nt	i	i	i	i	nt
N#Cc1cccc(S(=O)(=O)N2CCN(c3ccnc4cc(Cl)ccc34)CC2)c1	10µM	i	i	i	i	i
O=C1CCc2cc(S(=O)(=O)NCc3ccccc3)ccc2N1	i	nt	nt	i	nt	nt
COc1cccc(CN2CC34CCC(CC3S2(=O)=O)O4)c1 (stereo not drawn)	i	i	i	i	nt	nt
O=C1CCc2cc(S(=O)(=O)Nc3cccc(Br)c3)ccc2N1	?	nt	nt	i	nt	nt
Cc1sc2nc(CN3CCCCC3)nc(Cl)c2c1C	?	32µM	i	i	i	i
Cc1ccc(NC(=O)c2cnn3c(C(F)F)cc(-c4ccccc4)nc23)c(C)c1	i	i	i	i	i	nt
Cc1onc(-c2ccccc2Cl)c1C(=O)NCc1nc(-c2ccc(C(F)(F)F)cc2)no1	26µM	i	i	i	i	i
CCOc1ccccc1-c1nnc2n1N=C(c1cc(OC)cc(OC)c1)CS2	?	nt	nt	i	nt	nt
FC(F)(F)c1cccc(N2CCN(C(=S)NC3CCCCC3)CC2)c1	16.4µM	i	i	i	i	i
COC(=O)C(=O)Nc1cccc2cccnc12	i	i	i[0.457 µM]	i	nt	nt
c1coc(CNc2nc3nonc3nc2NCc2ccco2)c1	7.3µM	?	i	i	i	i
CCn1c(=O)c2cc(C(=O)N(C)c3cc(Cl)c(OC)cc3OC)sc2c2ccccc21	i	i	i	i	i	nt
O=C1CN(CCN2CC(=O)NC(=O)C2)CC(=O)N1	nt	i	i	nt	nt	nt
O=C(OCn1ncc(Cl)c(Cl)c1=O)c1ccccc1Cl	23µM	8.9µM	i	nt	i	i
COc1ccccc1N(CC(=O)NCc1ccco1)S(=O)(=O)c1ccc(C)cc1	i	32µM	i[0.0914 µM]	i	i	i
O=C(CSc1nc(-c2ccc(Cl)cc2)cs1)Nc1cccc([N+](=O)[O-])c1	16.4µM	i	i	i	i	i
COc1ccc(NS(=O)(=O)c2ccc(N3CCCCC3)c(NC(=O)C(C)NC(N)=O)c2)cc1 (stereo not drawn)	i	i	i	i	i	nt
COc1ccc2[nH]c3c4c(ccc3c2c1)C(=O)C=CC4=O	?	50µM	i	?	i	i
CCc1ccc(NC(=O)N(Cc2cn(CC)c3ccccc23)C2CCCCC2)cc1	?	i	i	i	i	nt
C[C@H](CO)N1C[C@H](C)[C@@H](CN(C)C(=O)Nc2ccc(C(F)(F)F)cc2)Oc2c(NC(=O)Nc3ccc(C(F)(F)F)cc3)cccc2C1=O	?	i	i	?	i	nt
CC(=O)NC(=S)Nc1ccc(NC(=S)NC(=O)/C=C/c2ccco2)cc1	?	i	i	i	i	i

Screens from PubChem BioAssay.
